Sampled rows, rich in hits. Any-hit rate of the full collection: about 5.4%.
CSC inhib: blocks cancer stem cells. AID 2717. inhibition, % at 7.5 µM. cancer stem cell-like cells viability, luminescence. actives 1.1% (n = 300,000); in the data active = inhibition above about 75%; inconclusive = no clear call, values can overlap the other calls; tested in HMLE shEcad cells
MPTP block: blocks calcium-induced mitochondrial swelling | isolated mouse mitochondria, Ca2+ swelling absorbance, 30 min | inhibition, % at 10 µM | actives 1.4% (n = 360,000) | AID 602449;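 active = inhibition of 50% or more, scaled per plate between neutral and stimulator controls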;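 also: 0% = DMSO wells given calcium and 100% = 1 mM EGTA wells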
Beta cell apopt: blocks beta cell apoptosis | actives 0.8% (n = 300,000) | protection from apoptosis, % (no concentration beside the values) | INS-1E cytokine-induced death, ATP luminescence, 48 h; percent of positive-control rescue, neutral wells zero;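 active = Every replicate reaches about 75%, or at least half do and their mean reaches it too, limit read from the data; inconclusive = At least half of replicates reach the limit but their mean does not; inactive = Under half of replicates reach the limit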;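 also: 0% = cytokine-treated negative control wells and 100% = positive control rescue; higher means more ATP so stronger rescue from cytokine killing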
SKKanGAS inh: SKKanGAS growth inhibition | S. pyogenes SKKanGAS, kanamycin growth, BacTiter-Glo, 6 h | inhibition, % at 7.5 µM | actives 1.3% (n = 300,000);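 active = mean replicate score, as percent of positive control median, at least 50; inconclusive = mean below 50 but one replicate at or above 50; inactive = mean and every replicate below 50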;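 also: strain carries kanamycin resistance gene driven by streptokinase promoter and grows in 40 µg/ml kanamycin; loss of luminescence reflects streptokinase promoter inhibition or plain growth inhibition; 0% = median of DMSO wells and 100% = positive control at its reference dose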
Mdm2-MdmX inh: inhibitors of human Mdm2/MdmX interaction; SaOS-2 split-luciferase Mdm2/MdmX complementation, luminescence; inhibition, % at 8 µM; O15151+Q00987; actives 3% (n = 330,000);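 active = inhibition of at least 50% at 8 µM in the primary screen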
Target sequence (O15151 whole entry, looked up): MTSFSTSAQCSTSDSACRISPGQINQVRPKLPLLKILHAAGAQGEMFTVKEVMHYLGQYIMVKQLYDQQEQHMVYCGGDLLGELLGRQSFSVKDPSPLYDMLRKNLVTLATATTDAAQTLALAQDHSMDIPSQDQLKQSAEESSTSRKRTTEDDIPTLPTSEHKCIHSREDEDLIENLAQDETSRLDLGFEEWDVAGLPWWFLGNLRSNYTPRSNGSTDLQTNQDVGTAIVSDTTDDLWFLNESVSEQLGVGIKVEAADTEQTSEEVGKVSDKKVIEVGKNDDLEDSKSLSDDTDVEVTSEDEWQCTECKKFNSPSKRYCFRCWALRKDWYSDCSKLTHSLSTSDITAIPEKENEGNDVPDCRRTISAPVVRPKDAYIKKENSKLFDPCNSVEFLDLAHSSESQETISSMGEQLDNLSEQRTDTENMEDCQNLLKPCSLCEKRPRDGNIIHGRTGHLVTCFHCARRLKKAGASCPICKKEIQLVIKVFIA
Target sequence (Q00987 whole entry, looked up): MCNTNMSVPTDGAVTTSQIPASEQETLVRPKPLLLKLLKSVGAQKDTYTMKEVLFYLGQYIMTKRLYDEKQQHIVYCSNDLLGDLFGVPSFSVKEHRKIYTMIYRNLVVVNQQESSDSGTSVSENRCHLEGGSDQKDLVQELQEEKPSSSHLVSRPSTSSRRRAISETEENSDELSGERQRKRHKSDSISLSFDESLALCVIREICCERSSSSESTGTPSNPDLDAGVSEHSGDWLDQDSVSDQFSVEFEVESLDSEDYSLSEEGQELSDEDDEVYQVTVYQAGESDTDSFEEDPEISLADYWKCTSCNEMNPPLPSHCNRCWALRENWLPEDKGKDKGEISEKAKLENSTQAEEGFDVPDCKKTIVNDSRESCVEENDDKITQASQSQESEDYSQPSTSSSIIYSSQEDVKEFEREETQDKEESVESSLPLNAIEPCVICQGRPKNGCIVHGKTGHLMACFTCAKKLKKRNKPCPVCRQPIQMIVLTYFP
Calb FLC: affects C. albicans growth with fluconazole; C. albicans CaCi-2 (fluconazole-resistant clinical isolate) + fluconazole, Alamar Blue growth, 48 h; growth inhibition, % (concentration not given with the values); actives 0.57% (n = 300,000);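 active = growth inhibition above about 58% in most replicates, limit read from the data, passing the limit was not always enough; inconclusive = exactly half the replicates above a set limit; inactive = most replicates below a set limit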;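 also: all wells also contain fluconazole at 8 µg/ml as a sub-toxic cotreatment; 0% = median of DMSO wells and 100% = median of geldanamycin control wells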
Mdm2 MdmX conf: human Mdm2/MdmX binding inhibition, confirmed | actives 55% (n = 10,000) | luminescent assay | inhibition, % at 8 µM | shares compounds with Mdm2-MdmX inh; in the data active = inhibition above about 40%
Full FLuc ctr: counter-screen for Mdm2/MdmX inhibitors: full-length luciferase | shares compounds with Mdm2-MdmX inh | SaOS-2 full-length luciferase counterscreen, luminescence | inhibition, % at 8 µM | actives 77% (n = 6,200) | AID 504607;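 active = mean inhibition at 8 µM reaching about 37%, which flags the compound as non-specific, limit read from the data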;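 also: p53-null SaOS-2 cells with luciferase driven by a doxycycline-inducible promoter; compound on cells about two nights before reading with doxycycline added after day one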
Numbers without * were called inactive; ? = inconclusive; / = no result shown.

SMILES | CSC inhib | MPTP block | Beta cell apopt | SKKanGAS inh | Mdm2-MdmX inh | Calb FLC | Mdm2 MdmX conf | others
CCn1c(=O)c(CCC(=O)NCC2CCCO2)c(C)c2c(C)nn(-c3ccccc3)c21 (stereo unspecified) | 6 | -1 | 16 | -4 | 12 | -7 | /
Cc1cc(NC(=O)CCC(=O)N(c2ccccc2F)C(C(=O)NC2CCCC2)c2ccccc2)no1 (stereo unspecified) | / | -2 | 4 | -3 | -19 | 38 | /
CC1=NN(c2ccc(F)cc2)C(=O)C1C(c1cccc(O)c1)c1c(C)[nH]n(-c2ccc(F)cc2)c1=O (stereo unspecified) | -16 | 3 | -4 | -10 | 5 | -2 | /
C=C(C)CNC(=S)NNC(=O)CCn1c2ccc(Cl)cc2c2cc(Cl)ccc21 | 102* | 10 | 5 | 74* | 54* | 2 | 18
Cc1ccc(-c2nn3c(C)nnc3s2)cc1NC(=O)c1ccc(-c2ccc(Cl)cc2Cl)o1 | 7 | -2 | / | / | 80* | / | 25
COc1ccc(/C=C2\CCC/C(=C\C=N\N(C)C)C2=O)cc1 | 86* | -2 | -10 | 6 | 95* | 33 | 51* | Full FLuc ctr=29
O=C(CCN1CCOCC1)NNC(=O)Nc1cccc(C(F)(F)F)c1 | -17 | -1 | 0 | 3 | 24 | -3 | /
COc1cc2c(cc1NC(=O)CN(C)Cc1ccc(OC)c(OC)c1)oc1ccccc12 | / | 1 | 11 | 14 | 51* | -10 | 59* | Full FLuc ctr=58*
O=C(Oc1ccc(-c2cnc3ccccc3n2)cc1)c1cccc([N+](=O)[O-])c1 | -6 | -1 | -32 | 8 | -171 | -1 | /
N/C(=N\OC(=O)c1cccc(C(F)(F)F)c1)c1cnccn1 | -17 | -1 | -3 | -7 | 13 | 8 | /
CCOc1ccc(-n2nnnc2SCC(=O)Nc2ccc(NC(C)=O)cc2)cc1 | -1 | 1 | -5 | -3 | 57* | 8 | 6
Cn1c(SCc2ccc(F)cc2)nnc1-c1cnccn1 | -10 | 0 | 5 | -2 | 17 | 3 | /
CCOc1ccc(CCNC(=O)c2ccc(Cl)c(S(=O)(=O)N3CCOCC3)c2)cc1OCC | -2 | -2 | 7 | -6 | 37 | -4 | /
Cc1ccc([N+](=O)[O-])cc1NC(=O)Nc1cccc(F)c1 | / | 16 | / | 9 | 59* | -3 | 27
Cc1ccc(-c2csc(NC(=O)C[n+]3cc(-c4ccc(C)cc4)n4c3CCC4)n2)cc1 | 9 | 2 | 11 | 7 | 56* | 24 | 12
COc1ccccc1C(=O)Nc1ccc(-c2nnn(CC(=O)N3CCOCC3)n2)cc1 | -2 | 1 | 5 | 2 | -6 | -8 | /
O=C(O)CC(NC(=O)Cc1ccccc1)c1cc([N+](=O)[O-])ccc1Cl (stereo unspecified) | -2 | -1 | -3 | -4 | -18 | ? | /
Cc1cc(C)nc(SCc2ccc(C(=O)N/N=C/c3cccc(O)c3O)cc2)n1 | 110* | 4 | 95* | 8 | 75* | -1 | 68* | Full FLuc ctr=35
C[C@H](CO)N1C[C@H](C)[C@@H](CN(C)C(=O)Nc2ccccc2)Oc2ncc(C#CC3CCCCC3)cc2C1=O | / | 2 | / | / | / | / | /
Cc1cc(NC(=O)CCS(=O)(=O)c2nc(-c3ccccc3)cc(C(F)(F)F)n2)no1 | 35 | 2 | -11 | / | 88* | / | 78* | Full FLuc ctr=43*
CC1CCc2c(sc(NC(=O)COC(=O)c3ccc(NC(=O)CC#N)cc3)c2C#N)C1 (stereo unspecified) | -10 | 0 | 5 | 33 | 2 | -1 | /
Cc1ccc(NC(=O)Nc2ccnc(-c3cccnc3)n2)cc1 | 30 | 1 | -19 | 7 | 76* | -9 | 71* | Full FLuc ctr=68*
CC(=O)c1c(C(C)=O)c(C)n(-c2cccc([N+](=O)[O-])c2)c1C | 7 | -2 | 0 | 1 | 4 | -16 | /
O=C(N/N=C/c1ccccc1O)C1CC(=O)N(c2ccc(Cl)cc2)C1 (stereo unspecified) | 1 | -1 | 84* | 23 | 76* | -1 | 59* | Full FLuc ctr=37*
CC(C)N(C(=O)[C@H]1C[C@H](CC(=O)NCCCn2ccnc2)C(=O)N2CCc3c([nH]c4cc(-c5ccco5)ccc34)[C@]12C)C(C)C | / | -2 | / | / | 21 | / | /

Source: PubChem (several laboratories)
